Data on 26 compounds can be found in ChEMBL document CHEMBL1157539, “Thousands of chemical starting points for antimalarial lead identification” (Nature, 2010).

Assay type in all cases: functional
The subject of assay [1] is Plasmodium falciparum. Description: GSK_TCMDC: Inhibition of Plasmodium falciparum 3D7 in whole red blood cells, using parasite LDH activity as an index of growth. Test compounds present at 2uM.
Assay [2] has as its system Plasmodium falciparum. Kind of assay: GSK_TCMDC: Inhibition of Plasmodium falciparum Dd2 in whole red blood cells, using parasite LDH activity as an index of growth. Test compounds present at 2uM.
The subject of another assay is HepG2. Kind of assay: GSK_TCMDC: Percent inhibition of human HepG2 cell line. Test compounds present at 10uM.

A word on the Inhibition: it is the change of the read-out against control, counted positive when it falls. The low end stands for a response near the control, the high end for a response far below the control.

As to `Cc1cc(NC(=O)Nc2cccc(C#N)c2)c2ccccc2n1`, the Inhibition with Plasmodium falciparum [1] turned out to be 100%; in the assay with Plasmodium falciparum [2], 82%; in the assay on HepG2, 17%.
On to `COc1ccc(NC(=O)/C=C/c2ccccc2Cl)cc1OCCN1CCC(NC2CC2)CC1`, for which the Inhibition amounted to 100% with Plasmodium falciparum [1], 66% with Plasmodium falciparum [2] and 23% with HepG2.
The matching figures for `Cn1nc(C(=O)N2CCC(c3[nH]ncc3Cc3ccccc3)CC2)c2ccccc2c1=O`: 95%, 95% and 5%.
As for `COc1ccc(NC(=O)c2ccc3[nH]c(-c4ccc(Cl)cc4)cc3c2)cc1OCCN(C)C`, the Inhibition with Plasmodium falciparum [1] came out at 100%; with Plasmodium falciparum [2], 78%; in the assay with HepG2, 32%.
Turning to `CCCCCCCN1CCC(CC(=O)Nc2ccnc3ccc(OC)cc23)CC1`, the Inhibition in the assay on Plasmodium falciparum [1] was 97%; in the assay on Plasmodium falciparum [2], 52%; with HepG2 it was 15%.
On the same counts, the results for `O=C(O)C(F)(F)F.Oc1ccc(CCNc2nc(NCc3ccccc3-c3ccc(C(F)(F)F)cc3)nc(N3CCCNCC3)n2)cc1` are 95%, 2% and 12%.
On the same counts, the results for `CN1CCN(c2ccc(Nc3ncc([N+](=O)[O-])c(Nc4ccccc4O)n3)cc2)CC1.O=C(O)C(F)(F)F` are 100%, 97% and 98%.
The matching figures for `CCc1c[nH]c2c(N(c3ccccc3)S(C)(=O)=O)cc(C(=O)N[C@@H](Cc3ccccc3)[C@H](O)CNC(C)(C)CCCC(C)C)cc12.O=CO`: 98%, 96% and 99%.
`CC(C)c1sc(-c2ccc(C(C)(C)C)cc2)nc1C(=O)NCCCN1CCCC1=O`: the figures for the Inhibition in the assay on Plasmodium falciparum [1], in the assay on Plasmodium falciparum [2] and in the assay with HepG2 were 96%, 92% and 0%, respectively.
The matching figures for `O=C(Cn1c(CCc2cccc(F)c2F)nc(=O)c2ccccc21)N(Cc1ccc(-c2ccc(C(F)(F)F)cc2)cc1)C1CCN(C2=NCCS2)CC1.O=C(O)C(O)C(O)C(=O)O`: 81%, 85% and 62%.
The matching figures for `CS(=O)(=O)CCNCc1nc(-c2ccc3c(Nc4ccc(F)c(O)c4)ccnc3c2)cs1`: 95%, 84% and 0%.
On the same counts, the results for `CN1CCN(CC(=O)Nc2cccc(-c3ccc(-c4nc5cc(F)ccc5[nH]4)s3)c2)CC1` are 100%, 94% and 71%.
Regarding `CN1CCN(c2ccc3[nH]c(-c4ccc(Cc5cc(Cl)ccc5OCc5ccccc5)o4)nc3c2)CC1.Cl`, the Inhibition is recorded as 100% in the assay on Plasmodium falciparum [1], 79% with Plasmodium falciparum [2] and 27% with HepG2.
On the same counts, the results for `O=C(Nc1cccc(OC2CCN(Cc3ccccc3)CC2)c1)c1ccc([N+](=O)[O-])cc1.O=C(O)C(F)(F)F` are 100%, 2% and 6%.
For `Cc1cc(N)c2cc(NC(=O)c3cc(C(F)(F)F)cc(C(F)(F)F)c3)ccc2n1.Cl`, the Inhibition in the assay with Plasmodium falciparum [1] came out at 100%; in the assay with Plasmodium falciparum [2] it was 99%; with HepG2 it was 100%.
In the case of `COc1ccc(CNCc2cccc(-c3cccc(-c4nc5cc(C(F)(F)F)ccc5[nH]4)c3)c2)cc1.O=C(O)C(F)(F)F`, the figures for the Inhibition in the assay on Plasmodium falciparum [1], in the assay on Plasmodium falciparum [2] and in the assay with HepG2 were 100%, 91% and 40%, respectively.
For the compound `Cc1ccc(NC(=O)Nc2ccccc2F)cc1-c1ccc(C(=O)Nc2ccncc2)cc1`, the results for the Inhibition in the assay on Plasmodium falciparum [1], in the assay on Plasmodium falciparum [2] and with HepG2 were 99%, 54% and 36%, respectively.
On the same counts, the results for `CCc1nc2nc(C)cc(Nc3cc(C)cc(C)c3)n2n1` are 96%, 96% and 21%.
For the compound `Cc1ccc2c(OCCN3CCC(Cc4ccc5c(c4)NC(=O)CO5)CC3)cc(F)cc2n1.Cl`, the Inhibition in the assay with Plasmodium falciparum [1] was found to be 89%; in the assay with Plasmodium falciparum [2], 21%; in the assay with HepG2, 24%.
The matching figures for `CC(C)(C)OC(=O)[C@H](CC(N)=O)NC(=O)c1ccc(-c2ccc(-c3nc4cc(C(F)(F)F)ccc4[nH]3)s2)cc1`: 94%, 88% and 62%.
On the same counts, the results for `COc1ccccc1CN1CCC(CNC(=O)c2cc(-c3cccc(C(F)(F)F)c3)cs2)C1.O=C(O)C(F)(F)F` (stereo not drawn) are 84%, 1% and 25%.
On the same counts, the results for `Cc1ccc(C(=O)N2CCN(Cc3nccs3)CC2)cc1` are 86%, 0% and 0%.
As to `CC1CCN(c2nc(C(=O)NCCc3ccc(Cl)c(Cl)c3)c(C(C)C)s2)CC1.O=C(O)C(F)(F)F`, the Inhibition in the assay with Plasmodium falciparum [1] is 88%; in the assay on Plasmodium falciparum [2], 38%; with HepG2, 0%.
On the same counts, the results for `CC(C)OC(=O)c1ccc(NC(=O)N[C@@H](Cc2ccc(O)cc2)C(=O)NC2CCC(CCN3C4CCC3c3ccccc34)CC2)cc1.O=C(O)C(F)(F)F` (stereo partly drawn) are 95%, 67% and 3%.
The matching figures for `O=C(NCC1CCN(Cc2cccc(C(F)(F)F)c2)C1)c1cc(-c2cccc(Cl)c2)cs1.O=C(O)C(F)(F)F` (stereo not drawn): 93%, 14% and 15%.
As for `COc1ccc2nccc([C@@H](O)CN3CCC(NCCc4c[nH]c5ccccc45)CC3)c2c1.O=C(O)C(=O)O`, the Inhibition in the assay with Plasmodium falciparum [1] was determined as 98%; in the assay with Plasmodium falciparum [2], 77%; in the assay with HepG2, 0%.
